In PubChem BioAssay AID1645878 (National Center for Advancing Translational Sciences (NCATS), 2021):
The list shows a part of the results. Inconclusive results are not listed. Calls of active or inactive are those of the source. The call rests on the fitted dose curve; in most records, active means well fitted inhibition curve with a large enough effect; inconclusive means small, poorly fitted or top-dose-only effect; inactive means no such curve, though single readings can be large or run the other way.

Target: Nicotinamide N-methyltransferase (Homo sapiens) (UniProt P40261)
Sequence (P40261 whole entry, looked up): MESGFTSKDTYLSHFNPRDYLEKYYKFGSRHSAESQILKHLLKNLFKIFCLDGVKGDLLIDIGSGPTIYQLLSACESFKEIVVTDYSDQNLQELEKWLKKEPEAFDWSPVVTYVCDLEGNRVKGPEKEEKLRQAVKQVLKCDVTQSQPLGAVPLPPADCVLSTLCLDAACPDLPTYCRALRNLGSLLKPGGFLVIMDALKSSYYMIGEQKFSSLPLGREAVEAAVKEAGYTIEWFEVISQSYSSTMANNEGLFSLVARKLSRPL
Assay: Counterscreen qHTS for Inhibitors of N-terminal methyltransferase 1 (NTMT1): NNMT MTaseGlo assay
Conditions: NNMT MTase-Glo luminescence, SAH detection; series mostly up to 57.1 µM
Excerpt: Assay Submitter (PI): Rong Huang Ph.D. Purdue University, West Lafayette, IN 47907 The N-terminal methytransferase 1 is the first methyltransferase that methylates protein alpha-N-amines and plays an important role in regulating cell mitosis, chromatin interactions and DNA repair. It is observed to be over-expressed in various cancer patient tissues like malignant melanoma and colorectal cancer tissues. Knockdown of NTMT1 in cancer cells causes cell mitotic defects and enhances sensitivity to DNA damaging chemotherapeutics. […] These critical cellular processes in which NTMT1 is implicated, coupled with emerging links to cellular dysfunction, strengthen the inference that NTMT1 is a compelling novel anticancer target. […] To address this unmet need, a panel of assay is created and established to enable quantitative high-throughput screening (qHTS) for novel, potent, and selective small molecule NTMT1 inhibitors. […] MTaseGlo Assay is a luminescence screen that measure the activity of methyltransferases based on the reaction product S-adenosyl homocysteine (SAH). […]
Materials: NNMT enzyme, SAM, NA, and control is provided by the Huang laboratory. […] 11; Detection; Luminescence; Plates were read using luminescence optics on a ViewLux detector (PerkinElmer). […]

Compound	outcome
COc1cc2ncnc(Nc3cccc(Cl)c3F)c2cc1OC(=O)N1CCN(C)C[C@H]1C	inactive
CC(C)(O)c1ccc2c(c1)C(=O)CC1[C@](C)(CO)CCC[C@]21C (some centres not stated)	inactive
